Source: PubChem
BCR signal inh: qHTS Assay to Find Inhibitors of Chronic Active B-Cell Receptor Signaling; ABC-DLBCL IkBa-CBG/CBR reporter, luminescence ratio, 4 h; Potency, µM (doses to about 46.1 µM), without a hit: at the top dose activity change, negative = inhibition, most hits filed as inhibitors; actives 0.05% (n = 340,000); AID 493014, 2011; active = well fitted inhibition curve with a large enough effect in the signal ratio, with a control signal flat, not every such curve was filed as active; inconclusive = small, poorly fitted or top-dose-only effect, or effect the other way, or a change in a side signal; the % refers to the signal ratio;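 note: plate controls were basal doxycycline-induced cells for no effect and cells given 10 µM MG132 for full effect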
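Cell line TMD8 (human ABC DLBCL), stably expressing tet-inducible CBG68-IkBa fusion and CBR; IMDM/0.5% FBS; cpd up to 46 uM; dox induction, 4 h, 37C/5% CO2; dual luminescence; green/red ratio; MG132 control.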
Tb PFK inh-1: qHTS Assay to Find Inhibitors of T. brucei phosphofructokinase. T. brucei PFK, ADP-Glo luminescence. Potency, µM (top dose mostly 57.5 µM), for inactives: top-dose activity, negative = inhibition, usual class: inhibitors. actives 0.17% (n = 330,000). AID 485367, 2010;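 note: 0% = uninhibited 1x PFK enzyme wells and -100% = no-enzyme wells; nearly all actives have a fitted effect of over 60% in size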
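Compounds were pin-transferred as a titration series up to 57 uM into substrate buffer (0.5 mM F6P, 0.1 mM ATP, pH 8.0), then 1.25 nM PFK was added and reactions ran 45 min before ADP-Glo detection.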
Tb PGK inh: qHTS Assay to Find Inhibitors of Phosphoglycerate Kinase; Phosphoglycerate kinase, glycosomal (Trypanosoma brucei brucei), P07378; PGK/GAPDH coupled, Kinase-Glo luminescence, 60 min; Potency, µM (top dose mostly 57.5 µM), for inactives: top-dose activity change, negative = inhibition, usual class: inhibitors; actives 0.043% (n = 380,000); AID 602233, 2012; note: % is set by controls: 0 for no effect and ±100 for the full control effect; nearly all actives have a fitted effect of over 60% in size
Target sequence (P07378 whole entry, looked up): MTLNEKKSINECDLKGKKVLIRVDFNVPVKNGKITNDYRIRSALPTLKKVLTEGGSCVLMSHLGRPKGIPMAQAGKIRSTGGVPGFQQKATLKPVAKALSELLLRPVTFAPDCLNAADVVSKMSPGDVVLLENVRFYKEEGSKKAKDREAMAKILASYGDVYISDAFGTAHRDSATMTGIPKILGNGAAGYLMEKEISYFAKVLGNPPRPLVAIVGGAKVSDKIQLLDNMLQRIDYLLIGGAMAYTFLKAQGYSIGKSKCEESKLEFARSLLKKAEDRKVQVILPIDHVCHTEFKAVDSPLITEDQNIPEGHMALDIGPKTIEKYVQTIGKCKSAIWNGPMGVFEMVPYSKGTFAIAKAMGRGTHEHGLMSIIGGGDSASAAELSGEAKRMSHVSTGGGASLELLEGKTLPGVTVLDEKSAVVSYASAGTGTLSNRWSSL
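Recombinant glycosomal PGK reaction used 1,3-bisphosphoglycerate generated in-well by GAPDH (100nM final) in 100mM TEA pH 7.6, 5mM MgCl2, 0.01% Tween-20. After 60 minutes at room temperature, ATP was read by Kinase-Glo Plus luminescence end-point.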
B2AR arrestin: qHTS assay of beta-arrestin-biased ligands of beta2-adrenergic receptor; Beta-2 adrenergic receptor (Homo sapiens), P07550; beta-arrestin recruitment to beta2AR, cell-based reporter; Potency, µM (doses to about 46.1 µM), for inactives: top-dose activation, actives largely listed as activators; actives 0.02% (n = 330,000); AID 492947, 2010;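 note: 0% = DMSO controls and full agonism = EC100 isoproterenol or metaproterenol; nearly all actives have a fitted effect of over 65% in size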
Pin1 inh: qHTS Assay to Find Inhibitors of Pin1; Peptidyl-prolyl cis-trans isomerase NIMA-interacting 1 (Homo sapiens), Q13526; Pin1 FP peptide displacement, HiFluor488, 10 min; Potency, µM (top dose mostly 115 µM), without a hit: at the top dose activity, negative = inhibition, hits mostly inhibitors; actives 0.009% (n = 390,000); active = well fitted inhibition curve with a large enough effect in the polarisation, with a control signal flat, not every such curve was filed as active; inconclusive = small, poorly fitted or top-dose-only effect, or effect the other way, or a change in a side signal; inactive = no such curve, though single readings can be large or run the other way; the % refers to the polarisation; note: % is set by controls: 0 for no effect and ±100 for the full control effect
Target sequence (Q13526 whole entry, looked up): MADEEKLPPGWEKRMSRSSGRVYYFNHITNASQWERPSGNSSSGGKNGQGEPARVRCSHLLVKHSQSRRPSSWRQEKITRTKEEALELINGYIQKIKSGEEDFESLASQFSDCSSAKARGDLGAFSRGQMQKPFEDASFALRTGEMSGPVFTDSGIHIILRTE
GLS inhibitor: qHTS for Inhibitors of Glutaminase (GLS); Glutaminase kidney isoform, mitochondrial (Homo sapiens), O94925; GLS enzymatic activity, qHTS titration; Potency, µM (doses to about 45.5 µM), for inactives: at the top dose activity change, negative = inhibition, most hits filed as inhibitors; actives 0.21% (n = 410,000); note: % is set by controls: 0 for no effect and ±100 for the full control effect
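Two-point fluorescence kinetic (t0, 30 min RT) for hKGA; glutamate detected via glutamate oxidase–HRP–Amplex Red. Substrate: 1 mM L-glutamine solution; buffer 45 mM KH2PO4, pH 8.2.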
TbPFK ATP: Tb PFK orthogonal confirmatory assay using ATP depletion (Kinase-Glo Plus) as an alternative measure of Tb PFK activity: Hit Validation; Tb PFK enzyme, ATP depletion, Kinase-Glo Plus luminescence; actives 47% (n = 1,100); Potency, µM (titrated, usually from 57.5 µM), for the others: at the top dose inhibition; shares compounds with Tb PFK inh-1; calls by dose curve; note: nearly all actives have a fitted effect of over 60% in size
Tb PFK inh-2: Inhibitors of T. brucei phosphofructokinase: Hit Validation; shares compounds with Tb PFK inh-1; actives 41% (n = 1,100); purified T. brucei PFK, ADP-Glo luminescence, 45 min; Potency, µM (highest dose often 57.5 µM), inactives show at the highest dose activity change, negative = inhibition, usual class: inhibitors;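 note: plate controls were full PFK enzyme control for no effect and no enzyme control for full effect; nearly all actives have a fitted effect of over 60% in size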
Starred values were filed as active, the others as inactive; i = inactive; ? = inconclusive; / = not tested or not shown; [ ] = dose if it differs, or a comment. Hits are enriched below; roughly 0.42% of the tested compounds scored in any of these assays. Unless noted, calls come from the whole dose curve; as a rule, active = well fitted curve in the direction sought with a large enough effect; inconclusive = small, poorly fitted or top-dose-only effect, or another doubt; inactive = no such curve, though single readings can be large; an effect the other way counts as inactive or inconclusive. Potency is the fitted concentration of half-maximal effect.

SMILES | BCR signal inh | Tb PFK inh-1 | Tb PGK inh | B2AR arrestin | Pin1 inh | GLS inhibitor | TbPFK ATP | Tb PFK inh-2
O=C(O)c1ccc(NCc2cccc(Br)c2)cc1 | 3% | 21µM* | -4% | 0% | -7% | 23% | 12µM* | 24µM*
CC(C)Oc1cccc(NC(=O)c2ccccc2C(F)(F)F)c1 | / | / | / | / | / | -8%[99.4 µM] | / | /
COc1ccc(/C=C/C(=O)NC(=S)N2C[C@H]3C[C@H](C2)c2cccc(=O)n2C3)cc1 | 0% | 4% | -4% | -1% | 0% | 10% | / | /
C[C@@H]1O[C@@H](O[C@H]2C[C@@H](O)[C@@]3(CO)[C@H]4[C@H](O)C[C@]5(C)[C@@H](C6=CC(=O)OC6)CC[C@]5(O)[C@H]4CC[C@@]3(O)C2)[C@@H](O)[C@H](O)[C@H]1O | / | / | / | / | / | -23% | / | /
COc1ccc(OC)c(CC(=O)O)c1 | 5% | -1% | -7% | 0% | 0% | -17% | / | /
O=C1c2ccccc2C(=O)N1SC1CCCCC1 | ? | ? | i | 0% | 1% | ? | 9.5µM* | 15µM*
O=C1NC(=O)N(c2ccccc2)C(=O)/C1=C/C=C/c1ccco1 | ? | ? | -5% | 6% | ? | 28% | / | /
O=C(Nc1n[nH]c(=S)s1)c1ccco1 | 0% | ? | -3% | 1% | -13% | -13% | 5.4µM* | 12µM*
S=C(NCCN1CCOCC1)N1CCN(c2cccc(Cl)c2)CC1 | 7% | ? | -4% | 0% | -12% | -13% | ? | 27µM*
CCCN1CCCC2Cc3nc(N)ncc3CC21 (configuration not stated) | / | / | / | / | / | 15% | / | /
CCC1OC(=O)CC(O)C(C)[C@@H](O[C@@H]2OC(C)[C@H](O[C@@H]3C[C@@](C)(O)C(O)C(C)O3)C(N(C)C)C2O)[C@H](CC=O)CC(C)C(=O)/C=C/C(C)=C/[C@@H]1COC1OC(C)C(O)C(OC)[C@@H]1OC (some centres not stated) | / | / | / | / | / | -1% | / | /
O=C(CN1CC(c2ccccc2)CC1=O)Nc1cccc(F)c1 (configuration not stated) | 2% | -10% | 5% | -3% | -2% | 2% | / | /
O=c1[nH]c(=O)n(-c2ccc(Cl)cc2)c(O)c1C=Nc1ccc(S(=O)(=O)Nc2nccs2)cc1 | -1% | 0% | -4% | 4% | 22% | 4% | / | /
O=C(Nc1ccc2nc(SCC(=O)N3CCCc4ccccc43)sc2c1)c1cccc(F)c1 | / | / | i | / | 53% | -11% | / | /
O=C(COc1ccc2c(c1)OCO2)Nc1cccc(F)c1 | ? | 3% | -4% | 0% | -4% | 4% | / | /
Cc1ccc(NC(=O)Cn2c(=O)oc3cc(S(=O)(=O)N4CCCCCC4)ccc32)cc1Cl | ? | / | 5% | / | 12% | -5% | / | /
O=C(Nc1ccc(Cl)cc1)Nc1ccc(S(=O)(=O)Nc2ncccn2)cc1 | ? | 15µM* | -2% | 0% | -4% | -5% | 8.5µM* | 27µM*
CN1CCN(C(=S)C(=O)Nc2ccc(Br)cc2)CC1 | ? | 12µM* | -4% | 0% | -10% | -15% | 7.6µM* | 12µM*
Cc1c(Br)c([N+](=O)[O-])nn1CC(=O)Nc1ccc(Cc2ccncc2)cc1 | ? | 13µM* | -6% | -2% | -14% | 5% | 13µM* | 21µM*
O=C1c2ccccc2C(=O)C1C(=O)C(c1ccccc1)c1ccccc1 | / | / | / | / | / | 18% | / | /
CC(C)(C)c1cc(C(=S)N2CCN(CCO)CC2)cc(C(C)(C)C)c1O | -1% | 30µM* | -2% | 0% | 4% | -22% | 12µM* | 24µM*
O=C(CSc1nnc(CNc2ccc(F)cc2)o1)N1CCN(C(=O)c2ccco2)CC1 | 0% | ? | 4%[11.5 µM] | 0% | -2% | 25% | 15µM* | 24µM*
O=c1cnn(Cc2ccc(Cl)c(Cl)c2)c2ccccc12 | -1% | ? | -3% | 0% | 2% | 10% | 12µM* | 24µM*
S=c1[nH]nc(-c2cc(-c3ccccc3)n[nH]2)n1/N=C/C(Br)=C/c1ccccc1 | ? | -25% | -9% | 0% | 1% | 9% | / | /
N#C/C(=C/c1ccc(O)c(O)c1)C(=O)NCc1ccc(Cl)cc1 | ? | ? | -5% | 0% | -1% | 56% | ? | -30%
SMILES | BCR signal inh | Tb PFK inh-1 | Tb PGK inh | B2AR arrestin | Pin1 inh | GLS inhibitor | TbPFK ATP | Tb PFK inh-2
Cc1nnc(Sc2cc(NCCCO)c([N+](=O)[O-])c3nonc23)s1 | ? | 6µM* | -5% | 0% | ? | ? | 1.9µM* | 3.4µM*
Cc1ccc(NC(=S)NCCc2cnc[nH]2)cc1C | -1% | -11% | -4% | 0% | 2% | 7% | / | /
COc1ccccc1C1c2[nH]c3ccccc3c2C[C@H]2C(=O)N(C3CCN(Cc4ccccc4)CC3)CC(=O)N12 (some centres not stated) | ? | 8% | 13% | 0% | 31% | 2% | / | /
O=C(COc1ccc(Cl)cc1)N1CCN(Cc2ccc([N+](=O)[O-])cc2)CC1 | 8% | -23% | -8% | -1% | -11% | 1% | / | /
O=C(O)COc1ccc(/C=N/NC(=O)c2ccc(-c3csc(Nc4ccc(Cl)cc4)n3)cc2)cc1 | ? | ? | ? | 1% | / | ? | 1.7µM* | 2.4µM*
COc1cc(/C=C(\C#N)C(=O)NCC2CCCO2)ccc1OC(=O)c1ccco1 (configuration not stated) | 1% | ? | i | 0% | 2% | -21% | -30% | ?
C=C(C)C(=O)Nc1cccc(C2=NOC3(C2)C[C@@H](C(N)=O)N(C(=O)C(=C)C)C3)c1 (some centres not stated) | 2% | ? | ? | 0% | ? | -8% | 2.7µM* | 1.7µM*
CCOc1ccc(OCC)c(NC(=O)CCn2c(=O)oc3ccccc32)c1 | -7% | 2% | -5% | 0% | ? | 13% | / | /
NS(=O)(=O)c1ccc(CNC(=S)Nc2ccc(Cl)c(Cl)c2)cc1 | -10% | ? | -13% | 0% | 1% | 7% | ? | ?
N/C(Cc1ccc(Cl)c(Cl)c1)=N\OC(=O)c1cccs1 | 0% | ? | -1% | 1% | -11% | -3% | 11µM* | ?
Nc1ccc(N)cc1 | / | / | / | / | / | -25% | / | /
